Shown are actives, neighbours in structure and some others; about 2.9% of the full set was active somewhere.
KDM5B inh – Primary screen for KDM5B Histone Demethylases FDH-coupled qHTS | actives 2.6% (n = 220,000) | AID 1347165, 2019 | Potency, µM (highest dose often 57.7 µM), hits mostly inhibitors | KDM5B demethylase, FDH-coupled NADH fluorescence (FDH is formaldehyde dehydrogenase); also: potency is read from the fitted curve at half-maximal effect; 0% is about no effect; nearly all actives have a fitted effect of over 70% in size
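Coupled FDH/NAD⁺ fluorescence readout. KDM5BΔAP 200 nM final; compound titration, 10 min RT preincubation; substrate mix 12.5 µM H3K4me3, 25 µM 2-OG, 50 µM Fe(II), 100 µM ascorbate, 0.25 mM NAD⁺, 0.25 U/mL FDH; ΔRFU over 30 min.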
SNCA expr inhib – Primary qHTS assay for inhibitors of alpha-synuclein gene (SNCA) expression | HEK-293 SNCA-luciferase knock-in, luminescence, 24 h | Potency, µM (doses to about 57.2 µM), without a hit: top-dose activity change, negative = inhibition, actives largely listed as inhibitors | actives 0.17% (n = 140,000) | AID 1671194, 2021;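 also: potency is read from the fitted curve at half-maximal effect; plate controls were DMSO cells for no effect and cell-free wells for full effect; nearly all actives have a fitted effect of over 45% in size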
SNCA viab count – GF-AFC viability counterscreen for inhibitors of alpha-synuclein gene (SNCA) expression | HEK-293-SNCA-luc viability, GF-AFC fluorescence, 24 h | Potency, µM (highest dose often 57.1 µM), for inactives: top-dose activity change, negative = cytotoxicity, usual class: cytotoxic | actives 0.12% (n = 150,000) | AID 1671193, 2021;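 also: potency is read from the fitted curve at half-maximal effect; 0% = DMSO-treated cells and -100% = medium-only wells without cells; nearly all actives have a fitted effect of over 30% in size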
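HEK-293-SNCA-luc cells (1500/well) plated 24 h, then exposed 24 h to a dilution series; GF-AFC added 30 min at 37C, fluorescence 405/540 nm; normalised to medium-only and DMSO wells, Hill fit.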
IP6K1 inhibitor – Primary qHTS assay for small molecule inhibitors of Inositol hexaphosphate kinase 1 (IP6K1); IP6K1 kinase, ADP-Glo luminescence, 2 h; hits give low values; actives 0.81% (n = 140,000); Inositol hexakisphosphate kinase 1 (Homo sapiens), Q92551; activity change, % (series mostly up to about 58 µM); in the data active = activity change below about -25%; also: % is scaled to controls: 0 for no effect and ±100 for the full control effect
Target sequence (Q92551 whole entry, looked up): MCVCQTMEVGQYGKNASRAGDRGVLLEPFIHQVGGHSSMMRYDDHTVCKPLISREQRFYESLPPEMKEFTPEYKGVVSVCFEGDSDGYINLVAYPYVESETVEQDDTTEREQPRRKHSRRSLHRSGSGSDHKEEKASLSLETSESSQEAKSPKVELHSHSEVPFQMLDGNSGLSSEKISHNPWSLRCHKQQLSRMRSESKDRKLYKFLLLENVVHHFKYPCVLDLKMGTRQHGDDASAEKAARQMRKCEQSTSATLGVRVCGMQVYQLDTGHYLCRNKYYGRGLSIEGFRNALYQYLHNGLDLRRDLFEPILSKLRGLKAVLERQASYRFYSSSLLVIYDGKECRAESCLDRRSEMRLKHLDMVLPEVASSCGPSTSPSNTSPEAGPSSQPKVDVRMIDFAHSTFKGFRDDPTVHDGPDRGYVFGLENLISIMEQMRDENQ
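ADP-Glo luminescence measures ADP made by human IP6K1 during a 2 h RT reaction with ATP/IP6 (mix at 1.3 mM/130 uM); top library doses 57.5 and 19.1 uM final.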
IP6K1 conf – Confirmatory qHTS assay for small molecule inhibitors of Inositol hexaphosphate kinase 1 (IP6K1); shares compounds with IP6K1 inhibitor; recombinant IP6K1 kinase, ADP-Glo luminescence, 2 h; Potency, µM (doses to about 49 µM), for inactives: at the top dose activity change, negative = inhibition, most hits filed as inhibitors; actives 13% (n = 1,200); AID 1645852, 2021; also: potency is read from the fitted curve at half-maximal effect; % is scaled to controls: 0 for no effect and ±100 for the full control effect; nearly all actives have a fitted effect of over 65% in size
Active calls of the source: *; i = inactive; u = inconclusive; x = no result shown; [ ] = dose if it differs, or a comment. Unless noted, calls follow the shape of the dose curve; as a rule, active = well fitted curve in the direction sought with a large enough effect; inconclusive = small, poorly fitted or top-dose-only effect, or another doubt; inactive = no such curve, though single readings can be large; an effect the other way counts as inactive or inconclusive.

SMILES	KDM5B inh	SNCA expr inhib	SNCA viab count	IP6K1 inhibitor	IP6K1 conf
Cc1ccc(CSc2ncc(Cl)c(C(=O)Oc3ccc(F)cc3)n2)cc1	u	-7%	-1%	-25*	13%
NC(=O)Cc1c[nH]c2ncc(-c3ccccc3C(F)(F)F)cc12	u	-11%[87.6 µM]	-10%[87.6 µM]	-34*	u
CC(C)Cn1c(=O)c2ccccc2n2c(CCC(=O)NCc3ccc(Cl)cc3)nnc12	u	6%	2%	-28*	-3%
O=C(Cc1c[nH]c2ncc(-c3ccc(Cl)cc3)cc12)NCc1cccnc1	u	17%[87.6 µM]	4%[87.6 µM]	-25*	-25%
O=C(CCc1ccc(O)cc1)c1c(O)cc(O)cc1O	x	-7%	-1%	x	5.2µM*
O=C(Nc1noc2ccccc12)c1c(F)cccc1F	i	u	2%	-31*	u
COc1cc(OC)cc(C(=O)N2CCC(Cc3nc(C(C)C)no3)CC2)c1	i	u	3%	8	x
CC(=O)N1CCC(Cc2noc(-c3ccncc3)n2)C1 (centres undefined)	i	-20%	-5%	9	x
Cc1ccc(Cl)cc1NC(=O)CSCc1cnn(-c2ccccc2)c1-n1cccc1	i	u	-16%	25	x
CN(C)c1ccc(C2CC(c3c(O)n(C4CCCCC4)c(=O)[nH]c3=O)=Nc3ccccc3S2)cc1 (centres undefined)	u	-14%	4%	-32*	16%
COc1ccc(NC(=O)Cc2csc(COc3cccc(C)c3)n2)cc1OC	u	3%	-2%	-27*	34%
COc1ccccc1Nc1ncc2c(n1)CN(C(=O)Cc1ccc3c(c1)OCO3)CCN2	u	0%[87.6 µM]	2%[87.6 µM]	-2	x
CC(C)(C)Cn1c(N)nc2ccc(-c3[nH]c(C(C)(C)C)nc3-c3ccc(F)cc3)nc21	x	27µM*	u	-25*	6%
O=C(Cc1ccc(NC(=O)N2CCSc3ncccc32)cc1)NCCc1ccccc1	u	1%	-2%	-33*	-17%
Cc1cc(NC(=O)c2cccc(NC(=O)/C=C/CN(C)C)c2)ccc1Nc1nccc(-c2cccnc2)n1	x	x	-31%	-34*	u
O=C(c1ccc(Cl)s1)N1CCN(c2ncccn2)CC1	i	x	x	x	x
Cc1nc(-c2ccc(OCC(C)C)c(C#N)c2)sc1C(=O)O	x	46%[25.6 µM]	6%[23.9 µM]	-49*	6.5µM*
COCCCNc1nc(NCc2ccccc2OC)c2cnn(C)c2n1	u	-16%	10%	-30*	-14%
Cc1ccc(O)c(N=Nc2ccccc2)n1	x	u	-2%	x	7.3µM*
COc1cccc(-c2cn3c(n2)N(C(=O)Cc2ccsc2)CCC3)c1	i	37%	1%	4	x
CC(C)C(=O)N1CCN(c2ccnc3ccnn23)CC1	x	15%[87.6 µM]	8%[87.6 µM]	-15	x
COc1ccc(S(=O)(=O)N2CCC(C(=O)Nc3cc(C(F)(F)F)ccc3Cl)CC2)cc1	i	u	u	-43*	-12%
COc1cc(-c2nc3cnccn3c2Nc2ccc(C(C)C)cc2)ccc1O	u	17%	u	-10	x
Cn1nnnc1Sc1ncnc2scc(Br)c12	x	x	x	x	-15%
O=C(O)C1CNCCN(C(=O)c2nc3ccc(F)cc3[nH]2)C1 (centres undefined)	i	-4%	9%	-2	x
SMILES	KDM5B inh	SNCA expr inhib	SNCA viab count	IP6K1 inhibitor	IP6K1 conf
Cc1ccc(S(=O)(=O)N2CCCC(CCC(=O)N3CCCCC3)C2)cc1 (centres undefined)	i	0%	-15%	0	x
O=C(Cc1ccc(F)cc1)NC1CCN(c2ccc3nnc(-c4ccccc4)n3n2)CC1	x	x	x	4	x
CN(C)CCOCC1(C)COc2ccc(C(=O)Nc3cccc(N(C)C)c3)cc2N1 (centres undefined)	u	16%[87.6 µM]	13%[87.6 µM]	-5	x
Cc1cc(C)cc(NC(=O)CCCc2nc(-c3ccco3)no2)c1	i	5%	0%	-27*	-14%
COCCNC(=O)[C@@H]1C[C@H](Oc2cccnc2)CN1C(=O)c1sc(C)nc1C	i	-11%	-3%	15	x
COc1ccc(-c2ccc(C(=O)N3CCCCC3)cc2)nn1	x	x	x	-51*	u
CCOC(=O)c1cccc(NC(=O)N2CC[C@@H](CC(=O)Nc3nccs3)[C@@H](CC)C2)c1	i	-12%	4%	-35*	u
CCOC(=O)c1cc2c(=O)n3ccccc3nc2n(Cc2ccco2)c1=NC(=O)c1cccc(F)c1	u	10%	u	-39*	-4%
Cc1cccc(Cc2c(C)nc3c(-c4ccccc4)c(C)[nH]n3c2=O)c1	u	-13%	-9%	-34*	u
CCCNc1nc(-c2ccc3c(c2)CCC(=O)N3)cs1	i	x	x	x	x
COc1ccc2nc(N3CCN(C(=O)CS(=O)(=O)c4ccc(C)cc4)CC3)sc2c1	i	-17%	3%	-29*	-14%
O=C(NCc1ccc(-c2cnc3c(Oc4ccccc4)nccn23)cc1)c1cccc(O)c1	u	-4%[87.6 µM]	-4%[87.6 µM]	-11	x
CC1(C(=O)NCC2CC2)CCCc2cnc(Nc3ccccc3)nc21 (centres undefined)	i	u	-26%[87.6 µM]	-8	x
CN(c1cc(=O)c2ccnc(-c3cccc(C(F)(F)F)c3)c2o1)C1CCOCC1	28µM*	7%[87.6 µM]	0%[87.6 µM]	-34*	u
Cc1cc(C(=O)N2CCN(S(=O)(=O)c3ccc(C(C)C)cc3)CC2)no1	i	x	x	x	x
CCCc1cc(C(=O)NCc2c(C)ncc3c2CCNC3)n[nH]1	i	4%	2%	-9	x
Cc1cc(C)c(CNC(=O)c2cc(-c3cccc4[nH]ccc34)cc3ncn(C)c23)c(=O)[nH]1	u	-2%[87.6 µM]	-9%[87.6 µM]	-1	x
CC(C)c1cc(C(C)C)c(CC(=O)NS(=O)(=O)Oc2c(C(C)C)cccc2C(C)C)c(C(C)C)c1	x	23%	-28%	-32*	u
COc1ccc(NS(=O)(=O)c2ccc3nc(-c4ccccc4)[nH]c3c2)cc1	i	-30%	-19%	-31*	-17%
Cc1nc2cc(-c3cccc(F)c3)nn2c(C)c1CCC(=O)NC(C)c1ccccc1 (centres undefined)	u	u	u	-25*	1%
C[C@@H](c1ccccc1)N1C(=O)[C@@H]2CN(C(=O)CC3(CC(=O)O)CCCC3)CCN2C1=O	i	12%[87.6 µM]	-3%[87.6 µM]	5	x
O=C(Nc1ccccc1-c1cn2c(CN3CCNCC3)csc2n1)c1cnc2ccccc2n1	x	7%	u	-29*	u
CCc1ccccc1Nc1nn2c(=O)c3ccc(C(=O)NCc4ccccc4Cl)cc3nc2s1	i	2%	-19%	-26*	1%

Source: PubChem
